Pf Dd2 growth: Plasmodium falciparum Dd2 growth inhibition; P. falciparum Dd2 growth, SYBR Green, 72 h; Potency, µM (titrated, usually from 28.9 µM), for inactives: at the highest dose activity, negative = inhibition, hits mostly inhibitors; hit rate 4.3% among 120,000; active = well fitted inhibition curve with a large enough effect;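 note: plate controls were DMSO vehicle for no effect and reference drug for full effect; nearly all actives have a fitted effect of over 65% in size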
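Readout: SYBR Green fluorescence, 485 nm excitation, 535 nm emission, after ~16 h lysis at 37C. Before that, Dd2-infected red cells (2.5% hematocrit) grew 72 h with compound, 29 uM top final concentration.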
Active calls of the source: *; [ ] = dose if it differs, or a comment. The full list was thinned out, with hits kept by preference. Potency is the fitted concentration of half-maximal effect.

Screening O=C(c1cc(F)ccc1F)N1CCCN(CCc2ccccc2)c2ccccc21 returned Pf Dd2 growth inactive.
For CCCNC(=O)N1CCC(c2nc(CCOc3cccc(C)c3)no2)C1 (configuration not stated) the results were Pf Dd2 growth inactive.
For Cc1cccc(C(=O)NCc2nnc3cc(-c4nc(C)no4)ccn23)c1 the results were Pf Dd2 growth inactive.
CCN1CCN(CCCNC(=O)CCC[C@H]2NC[C@@H]3C[C@H]2CN(Cc2ccccc2)C3)CC1 was read as Pf Dd2 growth 11%.
For CN1C(=O)c2ccccc2Sc2ccc(NC(=O)N3CCN(c4ccccc4F)CC3)cc21 the results were Pf Dd2 growth 13µM*.
`CS(=O)(=O)NC[C@H]1Cn2c(-c3ccc(F)cc3)cnc2CO1` gave Pf Dd2 growth -4%[44.1 µM].
Screening Cc1cc(C)n(-c2nnc(Nc3cc(Cl)ccc3C)c3ccccc23)n1 returned Pf Dd2 growth 61%.
CN(C)c1ccc(CN2CCOC[C@H]2c2ncc(-c3ccc(F)cc3)[nH]2)cc1 was read as Pf Dd2 growth inactive.
Screening CCc1cc(=O)n(CC(=O)Nc2ccc(F)c(Cl)c2)c(N2CCOCC2)n1 returned Pf Dd2 growth inactive.
`O=C(NCc1ccccn1)c1ccc2c(c1)n(Cc1cccc(F)c1)c(=O)c1ccnn12` gave Pf Dd2 growth 5µM*.
`CCCCc1cc(C[C@@H]2C[C@H](NC(=O)N3CCOCC3)C2(C)C)no1` gave Pf Dd2 growth -27%[44.1 µM].
For CCc1noc(-c2cn(C3CCN(C(=O)c4ccc(OC(F)(F)F)cc4)CC3)nn2)n1 the results were Pf Dd2 growth inactive.
Screening CN(C)c1ccc(CN2CCC3(CC2)COc2ccccc2C(=O)N3)cc1 returned Pf Dd2 growth 1.1µM*.
Screening Cc1noc(C)c1S(=O)(=O)N1CCCN(Cc2ccncc2)C(c2ccccc2)CC(=O)NCC1 (configuration not stated) returned Pf Dd2 growth 1.1µM*.
Screening COc1ccc(CNC(=O)CCC2CCCN(C(=O)CN3CCOC3=O)C2)c(OC)c1 (configuration not stated) returned Pf Dd2 growth -3%.
`COc1cncc(Nc2ncc(-c3cccc(F)c3)c3c2OCC3)c1` gave Pf Dd2 growth 11µM*.
CC(=O)N1CCN(C(=O)c2c(C)oc3c2CN(Cc2ccc(F)cc2)CC3)CC1 was read as Pf Dd2 growth -1%.
`CC(=O)NC1(C)CCCN(Cc2cccc(Nc3ccncc3)c2)C1` (configuration not stated) gave Pf Dd2 growth -23%[44.1 µM].
COC(=O)c1cccc(-c2nc(C3CC(=O)N(c4ccc(Cl)cc4)C3)no2)c1 (configuration not stated) was read as Pf Dd2 growth 86%.
For Oc1cccc(-c2cc(C[C@@H]3CC[C@H](O)[C@@H](CNC4CCC4)O3)no2)c1 the results were Pf Dd2 growth 4%[44.1 µM].
Screening Cc1ccc(NC(=O)N2CCC[C@H]2C(=O)N2CCCCCCNC(=O)CC2)cc1C returned Pf Dd2 growth 6%.
Screening COc1ccc(C(=O)N2C[C@@H](Oc3cccnc3)C[C@H]2C(=O)NC2CC2)cc1F returned Pf Dd2 growth 17%.
For CCN1C(=O)C(CC(=O)NCC2CCCO2)Sc2ncccc21 (configuration not stated) the results were Pf Dd2 growth inactive.
For Cc1noc2c(NC3CCC(O)CC3)cc(-c3cccnc3)nc12 (configuration not stated) the results were Pf Dd2 growth inactive.
COc1ccc(CNC2(Cc3cc(C(=O)N4CCCCC4)on3)COC2)cc1 was read as Pf Dd2 growth inactive.
Screening Cc1ccc(SCc2ccc(-c3nc(C4CCOC4)no3)o2)cc1 (configuration not stated) returned Pf Dd2 growth -26%.
For Cc1cnc(C2CCC2)n1CC1CCN(C(=O)Cc2cccnc2)CC1 the results were Pf Dd2 growth 4%.
For Cc1ccc(S(=O)(=O)N2C[C@@H](C(N)=O)[C@H](C3CCN(C)CC3)C2)cc1Cl the results were Pf Dd2 growth -4%.
`Cn1cc(CN2CCN(C(c3ccccc3)c3ccccc3)CC2)cc1C#N` gave Pf Dd2 growth 3.2µM*.
For COCCNC(=O)[C@@H]1C[C@H](Oc2cccnc2)CN1C(=O)c1ccccn1 the results were Pf Dd2 growth 11%.
`O=C1CC(c2ccccc2)N(C(=O)C2CC2)CCCN(C(=O)c2c[nH]c3ccccc23)CCN1` (configuration not stated) gave Pf Dd2 growth inactive.
Screening COc1ccc(-c2nc(C3CC(=O)N(c4ccc(C)cc4)C3)no2)c(OC)n1 (configuration not stated) returned Pf Dd2 growth 74%.
Screening CNC(=O)[C@H]1C[C@H](Oc2ccccc2)CN1S(=O)(=O)c1cccc(OC)c1 returned Pf Dd2 growth 12%.
Screening O=C(O)CNC(=O)CNC(=O)Cn1nc2c(cc1=O)CCCC2 returned Pf Dd2 growth -6%.
Screening O=C(c1ccc2c(c1)OCO2)N1CC(c2noc(C3CCCN3CC3CC3)n2)C1 (configuration not stated) returned Pf Dd2 growth 5µM*.
Screening O=C(c1ccccc1OCC1CCCN(C2CCSCC2)C1)N1CCCCC1 (configuration not stated) returned Pf Dd2 growth inactive.
N#CC1CCN(C(=O)C2CN(c3cccc(Cl)c3)C(=O)N2)CC1 (configuration not stated) was read as Pf Dd2 growth -15%[44.1 µM].
O=C1NC(=NC2CCCC2)C2(CCN(CC3CC3)C2)N1c1cccnc1 (configuration not stated) was read as Pf Dd2 growth -12%.
Screening O=C(NCCC1CCN(C(=O)Nc2ccccc2F)CC1)C1CC1 returned Pf Dd2 growth -9%.
COc1ccc(C(=O)NC[C@@H]2C=C(C)[C@H](Cc3nnc(-c4ccncc4)o3)C[C@H]2C(C)C)cc1 was read as Pf Dd2 growth 3.5µM*.
Screening Cc1cc(CN2CCCC23CCN(c2nc4ccccc4o2)CC3)on1 returned Pf Dd2 growth -16%.
Screening CC(=O)N1Cc2ccccc2OC2(CCN(C(=O)NC(C)C)CC2)C1 returned Pf Dd2 growth -9%.
`Fc1cccc(-n2cc(CN3CCCC4(CCOC4)C3)cn2)c1` (configuration not stated) gave Pf Dd2 growth -14%.
`Cc1cccc(C)c1NC(=O)CSc1nc(-c2ccccc2)nc2c1Cc1c(CO)cnc(C)c1O2` gave Pf Dd2 growth 12%.
`COc1ccccc1CC(=O)Nc1ccc2ncnc(N3CCCCC3)c2c1` gave Pf Dd2 growth inactive.
Screening Cc1ccc(S(=O)(=O)c2nc(S(=O)(=O)c3ccc(C)cc3)c(NC(C)C)s2)cc1 returned Pf Dd2 growth -11%.
COc1ccc(Nc2ncc(C(=O)N3CCN(c4ccc(OC)cc4)CC3)c3ccccc23)cc1 was read as Pf Dd2 growth inactive.
Screening Cc1noc(-c2ccn3c(CNC(=O)c4ccccc4Cl)nnc3c2)n1 returned Pf Dd2 growth 0.28µM*.
For Cc1ccc(-c2nocc2CCC(=O)N2CCC(Cc3ccccc3)CC2)cc1 the results were Pf Dd2 growth inactive.
`Cc1cccc(N2CCN(c3nc4ccccc4c4nc(-c5cccnc5)nn34)CC2)c1C` gave Pf Dd2 growth 14%.
